# Bioassay records deposited in PubChem BioAssay by National Center for Advancing Translational Sciences (NCATS).
# Hits are enriched below; roughly 9.2% of the tested compounds scored in any of these assays.
# ELG1 genotox: induces genotoxicity in HEK293T cells with luciferase-tagged ELG1 | 1.3% of 330,000 active | HEK293T ELG1-luciferase reporter, luminescence, 16 h | Potency, µM (titrated, usually from 46 µM), for inactives: at the top dose activity change, positive = activation, most hits filed as activators | AID 504466; note: % of control where 0% means no effect; nearly all actives have a fitted effect of over 60% in size
#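 DMSO vehicle served as control against compound-treated ELG1-luciferase HEK293T cells; exposure lasted 16 hr at 37 °C and 5% CO2, followed by ONE-Glo luminescence detection after 30 min.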
# FLuc counter: counter-screen for miR-21 project: firefly luciferase inhibitors or activators | AID 588342 | 6.9% of 360,000 active | Potency, µM (doses to about 57.5 µM), for inactives: top-dose activity change, negative = inhibition, usual class: inhibitors | purified FLuc, Km substrates, luminescence inhibition | P08659;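 note: plate controls were vehicle for no effect and reference inhibitor for full effect; nearly all actives have a fitted effect of over 55% in size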
# Target sequence (P08659 whole entry, looked up): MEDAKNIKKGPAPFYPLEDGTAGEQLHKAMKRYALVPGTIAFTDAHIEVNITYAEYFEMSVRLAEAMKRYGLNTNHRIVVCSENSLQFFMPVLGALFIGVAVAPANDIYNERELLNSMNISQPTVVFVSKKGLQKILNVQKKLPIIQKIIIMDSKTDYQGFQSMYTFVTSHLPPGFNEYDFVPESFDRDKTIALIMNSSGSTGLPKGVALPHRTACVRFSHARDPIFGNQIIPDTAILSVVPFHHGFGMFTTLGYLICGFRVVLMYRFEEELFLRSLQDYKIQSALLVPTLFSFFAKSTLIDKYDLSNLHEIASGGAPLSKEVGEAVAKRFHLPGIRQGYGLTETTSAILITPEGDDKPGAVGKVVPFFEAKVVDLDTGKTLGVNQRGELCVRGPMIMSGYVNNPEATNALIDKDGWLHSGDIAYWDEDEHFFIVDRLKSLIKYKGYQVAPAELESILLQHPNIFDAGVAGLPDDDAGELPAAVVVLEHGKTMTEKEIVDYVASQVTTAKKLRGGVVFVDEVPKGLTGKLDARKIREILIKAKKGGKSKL
#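 Biochemical qHTS of compounds, final roughly 60 µM downward over six points, against 10 nM purified firefly luciferase using Km concentrations of substrates (10 uM D-luciferin, 10 uM ATP) in Tris acetate pH 7.5 buffer; luminescence output.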
# Rab9 promoter act: Rab9 promoter activation; Potency, µM (top dose mostly 9.22 µM), for the others: at the highest dose activation, negative = inhibition, actives largely listed as activators; 2.8% of 320,000 active; Huh7 Rab9 promoter-luciferase reporter, luminescence, 24 h; note: % of control where 0% means no effect; nearly all actives have a fitted effect of over 60% in size
#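 Huh7 reporter line, Rab9 promoter upstream of luciferase. Compound exposure 24 h at 37 °C in reduced-serum medium with 10% FBS. Read-out: luminescence.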
# ELG1 DNA repair: inhibitors of ELG1-dependent DNA repair in HEK293T cells. 2.3% of 330,000 active. HEK293T ELG1-luciferase reporter, luminescence, 16 h; DNA damage induced by 5-fluorouridine. Potency, µM (highest dose often 46.1 µM), without a hit: at the top dose activity change, negative = inhibition, actives largely listed as inhibitors; note: % is set by controls: 0 for no effect and ±100 for the full control effect; nearly all actives have a fitted effect of over 55% in size
#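 Step one: seed 2,000 cells per well. Step two: pin-transfer compound or DMSO alongside 5-fluorouridine. Step three: incubate 16 hr, 37 °C, 5% CO2. Step four: add ONE-Glo, wait 30 min, read luminescence.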
# NPC1 promoter act: activates the NPC1 promoter; 2.4% of 320,000 active; Huh7 NPC1 promoter luciferase reporter, 24 h; AID 485313; Potency, µM (highest dose often 9.22 µM), for the others: top-dose activation, hits mostly activators; note: % of control where 0% means no effect; nearly all actives have a fitted effect of over 60% in size
#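 Luciferase expression driven by the NPC1 promoter was measured in stably transfected Huh7 cells after a 24 h compound incubation, using a luciferase reagent and a luminescence read.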
# SMN2 splice up: increases expression of the SMN2 splice variant | HEK293 SMN2-luciferase splicing reporter, luminescence, 30-36 h | Potency, µM (series often up to 46.1 µM), without a hit: at the highest dose activity change, positive = activation, most hits filed as activators | 2.8% of 210,000 active | AID 1458; note: % of control where 0% means no effect; nearly all actives have a fitted effect of over 55% in size
#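 HEK293 cells carry an SMN2 minigene-luciferase reporter in which exon 7 inclusion puts luciferase in frame. Cells were seeded at 2000 cells/well, attached for 10-12 hours, then exposed to compounds for 30-36 hours at 37C before ONE-Glo luminescence.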
# * hit, by the source's call; ? = inconclusive; . = no result given; [ ] = remark or other dose. Calls come from the whole dose curve; as a rule, active = well fitted curve in the direction sought with a large enough effect; inconclusive = small, poorly fitted or top-dose-only effect, or another doubt; inactive = no such curve, though single readings can be large; an effect the other way counts as inactive or inconclusive. Potency is the fitted concentration of half-maximal effect.
SMILES,ELG1 genotox,FLuc counter,Rab9 promoter act,ELG1 DNA repair,NPC1 promoter act,SMN2 splice up
Cc1ccc(CONC(=O)c2ccccc2)cc1,?,15µM*,?,?,?,.
COC(=O)Nc1nc2ccc(S(=O)c3ccccc3)cc2[nH]1 (stereo not given),.,.,.,.,.,-9%
CCCCCCCCC(NC(=O)c1ccc(C#N)cc1)C(=O)NCCC (stereo not given),0%,-1%,-3%,-2%,-2%,.
O=C(c1ccc(OCC2CCCO2)cc1)N1CCN(c2ccccc2)CC1 (stereo not given),-3%,-1%,-3%,2%,-1%,10%
O=C(O)CCNC(=O)OCC1c2ccccc2-c2ccccc21,-1%,-19%,6%[1.84 µM],-12%,0%,.
O=C1NC[C@@H](c2ccccc2)OC(=O)[C@H](Cc2ccc(F)cc2)C/C=C\C[C@H]1CC(=O)N(CCO)Cc1ccccc1,-3%,.,.,21µM*,.,.
CCCCNS(=O)(=O)c1ccc(OCC(=O)OC)cc1,2%,1%,-6%,-1%,-2%,10%
Cc1ccc(OCc2cc(C(=O)NC(C)Cc3cnccn3)no2)cc1C (stereo not given),0%,-21%,4%,3%,-5%,.
CC(C)(C)OC(=O)C[C@H]1C/C=C\C[C@@H](CC(=O)N(CCO)Cc2ccccc2)C(=O)NC[C@H](c2ccccc2)OC1=O,-4%,.,.,18µM*,.,.
CCOc1ccc(N2C(=O)c3ccccc3C2O)cc1 (stereo not given),9.2µM*,12µM*,?,?,3.2µM*,13µM*
Cc1ccc(C(=O)N/C(=C\c2ccccc2)C(=O)OCc2ccccc2)cc1,?,15µM*,?,?,?,20µM*
Cc1ccc(Oc2ccc(Oc3ccc(C)cc3)nn2)cc1,2%,-4%,26%,?,17%,1%
NNc1nc2cc3c(cc2s1)OCCO3,?,6.7µM*,1.6µM*,?,1.6µM*,.
COc1ccc(OCC(=O)Nc2sc3c(c2C(=O)NCC2CCCO2)CCC3)cc1 (stereo not given),0%,-9%,-4%,16µM*,0%,-19%
Cn1c(=O)n(C)c2cc(NC(=O)c3cc4ccccc4o3)ccc21,16µM*,?,28%,?,14%,.
CC1(C)Cc2c(cnn2-c2ccc(F)cc2)C(NC(=O)CN2CCCCC2=O)C1 (stereo not given),6%,19µM*,-9%,5%,0%,.
COc1cc(NC(=O)c2cccc3c2C(=O)N(Cc2cccnc2)C3)cc(OC)c1OC,0%,1%,-8%,9.2µM*,-6%,?
COc1ccc(NC(=O)N/C=C/c2ccc(Cl)cc2)cc1,1%,-3%,0%,-14%,-1%,4%
Cc1cc(NC(=O)CS(=O)(=O)c2cn(Cc3cccc(F)c3)c3ccccc23)no1,-14%,4%,-3%,21µM*,-2%,-15%
Cc1nnc(NC(=O)CSc2nnc(CNC(=O)c3ccc(S(=O)(=O)N(C)C)cc3)o2)s1,1%,1%,0%,-8%,-2%,.
CC(C)(C)c1ccc(C(=O)Nc2ccccc2Cl)cc1,0%,1.9µM*,0.71µM*,?,0.79µM*,.
C/C(=N\NC(=O)c1ccccc1)c1ccccc1F,5.8µM*,12µM*,0.56µM*,?,1.4µM*,5.6µM*
CCS(=O)(=O)N1Cc2ccccc2CC1C(=O)Nc1ccc(C)cc1 (stereo not given),?,?,12%,?,0%,9%
CCN(c1ccc(NC(=O)COC(=O)c2ccc(C)c(S(=O)(=O)N3CCOCC3)c2)cc1)C(C)C,.,17µM*,.,.,.,-9%
Cc1ccc(NS(=O)(=O)c2ccc(Cl)c(C(=O)Nc3ccccc3-c3nc4ccccc4[nH]3)c2)cc1C,-9%,-11%,-7%,9.2µM*,-4%,-73%
SMILES,ELG1 genotox,FLuc counter,Rab9 promoter act,ELG1 DNA repair,NPC1 promoter act,SMN2 splice up
c1ccc(-c2onc3cc4c(cc23)OCCO4)cc1,?,-10%[2.3 µM],3.2µM*,?,?,35µM*
COC[C@H]1OC=C[C@@H](OC)[C@@H]1OC,.,.,.,.,.,5%
COc1cccc2cc(CC(=O)c3ccc(C)c(C)c3)c(=O)oc12,9%,17µM*,24%,?,6%,.
Cc1ccc(C(c2c(C)nn(-c3ccccc3)c2N)c2c(C)nn(-c3ccccc3)c2N)cc1,-4%,-3%,-9%,?,-1%,17%
Clc1ccc(Br)cc1-c1nc(-c2ccncc2)no1,21µM*,?,22%,?,2%,?
COc1ccc(OC(=O)/C=C/c2ccc([N+](=O)[O-])cc2)cc1,-1%,7%,-10%[1.84 µM],-2%,2%,.
COC(=O)Cn1cc(/C=C(/C#N)C(=O)N2CCOCC2)c2ccccc21,1%,-16%,-2%,4%,1%,.
O=C(c1ccc([N+](=O)[O-])o1)N1CCOCC1,2%,4%,0%,-13%,-2%,-7%
Cc1cc(Nc2ccccc2)n(-c2ccc(C(=O)O)cc2)n1,2%,-14%,-2%,9%,-4%,-1%
CCOc1ccc(N(C)S(=O)(=O)c2c(C(=O)N3CCC(C)CC3)c(C)n(C)c2C)cc1,.,-10%,.,.,.,.
COc1ccc(C(=O)Nc2ccccc2C(=O)Nc2ccccc2C(=O)O)cc1,2%,0.48µM*,2.8µM*,-3%,3.2µM*,.
COc1cccc(/C=C2\CCCCC2=O)c1,7%,?,4%,?,5%,.
COc1ccc(/C=N/NC(=O)CSc2nnc(C)n2-c2ccccc2)c(OC)c1OC,-5%,-1%,1%,?,1%,-6%
COCc1ccccc1C1=CC(=O)C[C@H](c2ccc(F)cc2)C1,6%,-1%,-5%,-13%,1%,.
COc1cc(/C=N/NC(N)=S)cc(Br)c1OCc1ccccc1F,-7%,-10%,-10%,23µM*,-9%,-33%
Cc1ccc(-c2ccc(CO)o2)cc1N,-19%,-18%,-9%,?,8%,-47%
CSc1ccccc1NC(=O)c1cnc2scc(C)n2c1=O,18µM*,?,22%,?,0%,?
CC1C(=O)NN=C1C(=O)N/N=C/c1cccs1 (stereo not given),8%,?,4%,?,6%,12%
Cc1ccc(N2C(=NC(=O)c3ccccc3)SC3CS(=O)(=O)CC32)cc1 (stereo not given),1%,4%,-2%,16%,1%,.
CC(C)c1ccc(O)c(NC(=O)c2ncn[nH]2)c1,-1%,?,18%,24%,-5%,-14%
Clc1cccc(Cl)c1Cn1ccc(C2CC2)n1,?,12µM*,3.2µM*,?,?,?
CCOC(=O)c1cccc(NC(=O)c2ccc(NC(=O)c3ccco3)cc2)c1,4%,0%,3%,?,-1%,.
